Hits are enriched below; roughly 18% of the tested compounds scored in any of these assays.
DT40 TDP1 no CPT: qHTS for Inhibitors of human tyrosyl-DNA phosphodiesterase 1 (TDP1): qHTS in cells in absence of CPT; AID 686978, 2013; hit rate 15% among 420,000; DT40 Tdp1-/- hTDP1 cells, no CPT, ATP luminescence, 48 h; Potency, µM (highest dose often 46.2 µM), for inactives: at the top dose activity change, negative = growth inhibition, actives largely listed as inhibitors; also: nearly all actives have a fitted effect of over 55% in size
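Readout: luminescence from CellTiter-Glo after 30 min in the dark at RT. Cells: DT40 Tdp1-/- with stable hTDP1, 400/well. Exposure: compounds alone, ≥48 hr, 37 °C.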
PLK1 PBD inh: qHTS for Inhibitors of PLK1-PDB (polo-like kinase 1 - polo-box domain): Primary Screen | hit rate 2.8% among 360,000 | Serine/threonine-protein kinase PLK1 (Homo sapiens), P53350 | Potency, µM, for the others: max response, negative = inhibition, actives largely listed as inhibitors | AID 720504, 2013 | Plk1 PBD binding of FITC phosphopeptide, fluorescence polarization; also: series mostly up to about 57 µM; nearly all actives have a fitted effect of over 65% in size
KAT2A inh: qHTS Assay for Inhibitors of GCN5L2 | Histone acetyltransferase KAT2A (Homo sapiens), Q92830 | GCN5L2 HAT assay, ThioGlo1 CoA-SH fluorescence | Potency, µM (highest dose often 58.9 µM), without a hit: at the top dose activity change, negative = inhibition, actives largely listed as inhibitors | hit rate 0.21% among 390,000 | AID 504327, 2011
Target sequence (Q92830 whole entry, looked up): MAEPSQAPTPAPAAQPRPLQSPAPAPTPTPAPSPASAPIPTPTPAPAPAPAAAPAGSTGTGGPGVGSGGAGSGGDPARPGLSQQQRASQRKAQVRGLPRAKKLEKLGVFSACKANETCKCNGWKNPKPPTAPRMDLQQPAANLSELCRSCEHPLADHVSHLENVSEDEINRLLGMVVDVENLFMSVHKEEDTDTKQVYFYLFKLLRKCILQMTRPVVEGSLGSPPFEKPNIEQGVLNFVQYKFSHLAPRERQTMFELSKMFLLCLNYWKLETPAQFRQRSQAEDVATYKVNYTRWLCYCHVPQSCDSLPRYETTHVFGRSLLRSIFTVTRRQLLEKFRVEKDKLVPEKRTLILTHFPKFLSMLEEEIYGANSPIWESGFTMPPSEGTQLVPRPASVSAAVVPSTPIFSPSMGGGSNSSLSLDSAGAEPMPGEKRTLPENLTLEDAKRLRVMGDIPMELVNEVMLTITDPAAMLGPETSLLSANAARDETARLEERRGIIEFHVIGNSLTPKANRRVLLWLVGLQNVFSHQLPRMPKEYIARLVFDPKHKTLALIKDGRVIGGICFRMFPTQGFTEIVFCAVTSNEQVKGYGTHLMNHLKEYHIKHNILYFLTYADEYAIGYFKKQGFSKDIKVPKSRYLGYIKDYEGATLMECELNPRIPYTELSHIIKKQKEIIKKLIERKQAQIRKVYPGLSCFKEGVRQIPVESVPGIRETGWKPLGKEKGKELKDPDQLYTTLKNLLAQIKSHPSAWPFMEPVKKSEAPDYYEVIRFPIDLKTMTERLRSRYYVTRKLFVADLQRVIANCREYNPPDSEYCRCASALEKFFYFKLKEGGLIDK
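GCN5L2 (20nM final) in 50mM HEPES, 0.1mM EDTA pH 7.5, 0.01% Tween-20 was preincubated 15 min at room temperature with compound, then given ThioGlo1 (50uM), H3(1-25) peptide (75uM) and acetyl-CoA (70uM); CoA-thiol fluorescence (Ex340/Em540) was read at 0 and 20 min.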
TDP1 inh: qHTS Assay for Inhibitors of Tyrosyl-DNA Phosphodiesterase (TDP1); hit rate 0.28% among 350,000; Tyrosyl-DNA phosphodiesterase 1 (Homo sapiens), Q9NUW8; recombinant TDP1, AlphaScreen DNA substrate cleavage; Potency, µM (top dose mostly 130 µM), for the others: at the top dose activity change, negative = inhibition, hits mostly inhibitors; also: nearly all actives have a fitted effect of over 40% in size
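Steps: enzyme plus compound, 15 min RT; add biotin/phosphotyrosine-FITC oligonucleotide (15 nM final), react 5 min; add donor/acceptor beads (10 ug/ml final), 10 min; read AlphaScreen. Tdp1 at 1 nM final.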
VDR inhibitor: Inhibitors of the vitamin D receptor (VDR): qHTS | VDR-SRC2-3 peptide fluorescence polarization, 2 h | AID 504847, 2011 | hit rate 0.93% among 400,000 | Potency, µM, inactives show max response, negative = inhibition, most hits filed as inhibitors
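VDR–SRC2-3 interaction, FP format. Cmpds 23 nl via pintool, brief spin, 2 h ambient incubation.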
DT40 TDP1 CPT: qHTS for Inhibitors of human tyrosyl-DNA phosphodiesterase 1 (TDP1): qHTS in cells in presence of CPT. chicken DT40 Tdp1-/-;hTDP1 cells + 20 nM CPT, ATP luminescence, 48 h. Potency, µM (doses to about 46.2 µM), without a hit: at the highest dose activity change, negative = growth inhibition, usual class: inhibitors. hit rate 12% among 420,000. AID 686979, 2013; also: nearly all actives have a fitted effect of over 55% in size
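Chicken DT40 Tdp1-/- cells stably complemented with human TDP1 were seeded at 400 cells/well in medium containing 20 nM camptothecin, exposed to pin-transferred compounds, and grown at 37 °C for at least 48 hr. Viability was read as ATP luminescence.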
The depositor's hits bear a star; [ ] = another dose, or the depositor's remark. Calls follow the shape of the dose curve; as a rule, active = well fitted curve in the direction sought with a large enough effect; inconclusive = small, poorly fitted or top-dose-only effect, or another doubt; inactive = no such curve, though single readings can be large; an effect the other way counts as inactive or inconclusive. % is scaled to controls: 0 for no effect and ±100 for the full control effect; potency is read from the fitted curve at half-maximal effect.

Results for COc1ccc(-c2noc(C3CCCN(C(=O)c4ccc(C)cc4)C3)n2)cc1 (stereo not given) ?
DT40 TDP1 no CPT: 23µM*; PLK1 PBD inh: 1%; KAT2A inh: 12%; TDP1 inh: -1%; VDR inhibitor: 0%; DT40 TDP1 CPT: 23µM*

How did O=S(=O)(c1cccc(NC(=S)Nc2ccc(Br)cc2Cl)c1)N1CCOCC1 do in these assays?
DT40 TDP1 no CPT: 29µM*; PLK1 PBD inh: -25%; KAT2A inh: -2%; TDP1 inh: 4%; VDR inhibitor: -5%; DT40 TDP1 CPT: 16µM*

How did OCC[C@@H]1C[C@@H](O)[C@H](O)[C@@]2(Cc3ccccc3O2)O1 do in these assays?
DT40 TDP1 no CPT: -8%; PLK1 PBD inh: -8%; KAT2A inh: -7%; VDR inhibitor: -5%; DT40 TDP1 CPT: -3%

What do the screens show for `Cc1noc(C)c1NC(=O)N(C)C[C@H]1OCCCC[C@@H](C)Oc2ccc(NS(=O)(=O)c3ccccc3)cc2C(=O)N([C@H](C)CO)C[C@@H]1C`?
DT40 TDP1 no CPT: inconclusive; PLK1 PBD inh: -10%; DT40 TDP1 CPT: -22%

How did CC(=O)c1cccc(-c2cnc3c(NC=O)cc(-c4ccc(F)cc4)cn23)c1 do in these assays?
DT40 TDP1 no CPT: inconclusive; PLK1 PBD inh: -12%; DT40 TDP1 CPT: 16µM*

How did CCN=C1S/C(=C\c2cn(CC)c3ccccc23)C(=O)N1CC do in these assays?
DT40 TDP1 no CPT: 10µM*; PLK1 PBD inh: 5%; KAT2A inh: -7%; TDP1 inh: 5%; VDR inhibitor: 9%; DT40 TDP1 CPT: 23µM*

How did CCOc1cc(C2C(C(=O)OC)=C(C)NC3=C2C(=O)c2ccccc23)c(Br)cc1O (stereo not given) do in these assays?
DT40 TDP1 no CPT: 18µM*; KAT2A inh: -8%; TDP1 inh: 8%; VDR inhibitor: -9%; DT40 TDP1 CPT: inconclusive

Results for CC(C)c1ccc(NC(=O)N2CCc3nc(NCc4cccc(Oc5ccccc5)c4)ncc3C2)cc1 ?
DT40 TDP1 no CPT: 16µM*; PLK1 PBD inh: -15%; DT40 TDP1 CPT: inconclusive

How did Cc1ccc(SCC(=O)c2c(C)nc3cc(C)ccn23)cc1 do in these assays?
DT40 TDP1 no CPT: inconclusive; PLK1 PBD inh: -10%; KAT2A inh: -8%; TDP1 inh: -3%; VDR inhibitor: -7%; DT40 TDP1 CPT: inconclusive

How did CCOC(=O)c1c(C)nc(C)c(C(=O)OCC)c1-c1cccnc1 do in these assays?
DT40 TDP1 no CPT: inconclusive; PLK1 PBD inh: 4%; KAT2A inh: 16%; TDP1 inh: 0%; VDR inhibitor: -8%; DT40 TDP1 CPT: -2%

What do the screens show for `Cc1ccc(C)c(N2CCN(C(=O)CCS(=O)(=O)c3ccc4c(c3)NC(=O)C(C)S4)CC2)c1` (stereo not given)?
DT40 TDP1 no CPT: 15µM*; PLK1 PBD inh: -15%; KAT2A inh: -5%; TDP1 inh: -3%; VDR inhibitor: -9%; DT40 TDP1 CPT: 23µM*

Results for CNc1ccc(C=O)cc1Cl ?
DT40 TDP1 no CPT: -3%; DT40 TDP1 CPT: -1%

How did COc1ccc(CNCc2c(C(=O)O)c(C)n(Cc3ccc(Cl)cc3)c2C)c(OC)c1 do in these assays?
DT40 TDP1 no CPT: inconclusive; KAT2A inh: 0%; TDP1 inh: 3%; VDR inhibitor: 7%; DT40 TDP1 CPT: inconclusive

Results for Cc1cc(C)n(-c2nc3c(c(=O)[nH]c(=O)n3C)n2Cc2ccccc2)n1 ?
DT40 TDP1 no CPT: -12%; PLK1 PBD inh: -5%; KAT2A inh: -10%; TDP1 inh: -2%; VDR inhibitor: 26%; DT40 TDP1 CPT: -7%

How did OCCN1CCN(Cc2ccc3c(c2)CN(Cc2cccc4ncccc24)CCO3)CC1 do in these assays?
DT40 TDP1 no CPT: inconclusive; DT40 TDP1 CPT: 12%[9.04 µM]

What do the screens show for `O=C(c1ccc(-c2ccccc2Cl)o1)N1CCCCCCC1`?
DT40 TDP1 no CPT: 23µM*; PLK1 PBD inh: -1%; VDR inhibitor: -17%; DT40 TDP1 CPT: inconclusive

What do the screens show for `O=C(Nc1cccc(C(=O)O)c1)/C(=C\c1cccc([N+](=O)[O-])c1)NC(=O)c1ccc(Br)cc1`?
DT40 TDP1 no CPT: -3%; PLK1 PBD inh: 4%; DT40 TDP1 CPT: 10%

How did COc1ccc(NC(=O)c2cccc(-n3c(C)ccc3C)c2)c(OC)c1 do in these assays?
DT40 TDP1 no CPT: 26µM*; PLK1 PBD inh: -1%; KAT2A inh: 3%; TDP1 inh: 2%; VDR inhibitor: 2%; DT40 TDP1 CPT: inconclusive

What do the screens show for `CCN(CC)CCN(C(=O)CCS(=O)(=O)c1ccccc1)c1nc2cc(C)cc(C)c2s1`?
DT40 TDP1 no CPT: inconclusive; PLK1 PBD inh: -13%; KAT2A inh: -4%; TDP1 inh: 5%; VDR inhibitor: -20%; DT40 TDP1 CPT: 21µM*

What do the screens show for `CC(Sc1nc(N2CCOCC2)c2c(c1C#N)CC(C)(C)OC2)C(=O)Nc1ccccc1` (stereo not given)?
DT40 TDP1 no CPT: -21%; PLK1 PBD inh: -22%; KAT2A inh: 0%; TDP1 inh: -5%; VDR inhibitor: 0%; DT40 TDP1 CPT: -12%

What do the screens show for `Cc1ccc(NC(=O)CCC(=O)N/N=C/c2ccccc2O)cc1`?
DT40 TDP1 no CPT: 15µM*; PLK1 PBD inh: 5%; KAT2A inh: -14%; VDR inhibitor: -2%; DT40 TDP1 CPT: 10µM*

Results for COc1ccc(C2=C(c3ccccc3)OC(OC)c3cc(F)ccc32)cn1 (stereo not given) ?
DT40 TDP1 no CPT: inconclusive; PLK1 PBD inh: -4%; DT40 TDP1 CPT: -22%

What do the screens show for `Cc1ccc(Sc2cncc3sc(C(N)=O)cc23)cc1`?
KAT2A inh: -20%; TDP1 inh: 4%; VDR inhibitor: 2%

How did O=C(O)c1cccc2c1C(=O)c1ccccc1-2 do in these assays?
DT40 TDP1 no CPT: -16%; PLK1 PBD inh: -13%; KAT2A inh: -5%; TDP1 inh: 6%; VDR inhibitor: -8%; DT40 TDP1 CPT: 3%

Compound activity: PubChem BioAssay, National Center for Advancing Translational Sciences (NCATS)
